Tests used:
Test in all cases: growth AUC relative to DMSO control (median of replicates) (fraction); higher = more growth (less inhibition), active = hit call of the paper
Conditions in all cases: 20 µM; 24 h;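 active = AUC reduced over 20% with Padj below 0.05 in at least 2 of 3 replicates; inactive = otherwise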
[1] = system: Akkermansia muciniphila
Procedure, shortened: (§1)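 In round-bottom 96-well plates sealed with pierced gas-permeable seals, gut bacterial monocultures in mGAM were grown anaerobically at 37 °C from OD600 0.05 with 20 µM compound (1% DMSO). OD600 readings were taken hourly for 24 h, and the minimum OD was set to 0. Area under the growth curve was then normalised to the plate median of solvent-only wells, or to row and column medians on the industrial chemical plate. The value given is the median of three biological replicates grown on separate days.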

[2] = system: Bacteroides caccae
Procedure, shortened: as §1

[3] = system: Bacteroides clarus
Procedure, shortened: as §1

[4] = system: Bacteroides dorei
Procedure, shortened: as §1

[5] = system: Bacteroides stercoris
Procedure, shortened: as §1

[6] = system: Bacteroides thetaiotaomicron
Procedure, shortened: as §1

[7] = system: Bacteroides uniformis
Procedure, shortened: as §1

[8] = system: Bifidobacterium longum subsp. longum
Procedure, shortened: as §1

[9] = system: Clostridium difficile
Procedure, shortened: as §1

[10] = system: Collinsella aerofaciens
Procedure, shortened: as §1

[11] = system: Coprococcus comes
Procedure, shortened: as §1

[12] = system: Escherichia coli ED1a
Procedure, shortened: as §1

[13] = system: Escherichia coli IAI1
Procedure, shortened: as §1

[14] = system: Eubacterium rectale
Procedure, shortened: as §1

[15] = system: Fusobacterium nucleatum subsp. animalis
Procedure, shortened: as §1

[16] = system: Lactobacillus gasseri
Procedure, shortened: as §1

[17] = system: Lactobacillus paracasei
Procedure, shortened: as §1

[18] = system: Odoribacter splanchnicus
Procedure, shortened: as §1

[19] = system: Parabacteroides distasonis
Procedure, shortened: as §1

[20] = system: Parabacteroides merdae
Procedure, shortened: as §1

Measured: growth AUC

CC1(C)C(/C=C(\Cl)c2ccc(Cl)cc2)C1C(=O)OC(C#N)c1ccc(F)c(Oc2ccccc2)c1 (stereo not given)
inactive: [1] 0.965 | [2] 0.993 | [3] 0.985 | [4] 1.04 | [5] 1 | [6] 1 | [7] 0.99 | [8] 0.94 | [9] 1.09 | [10] 1.04 | [11] 0.968 | [12] 0.986 | [13] 1.01 | [14] 0.864 | [15] 1.02 | [16] 1.04 | [17] 0.913 | [18] 1.03 | [19] 1 | [20] 1

COP(=S)(OC)Oc1ccc([N+](=O)[O-])cc1
inactive: [1] 1.18 | [2] 0.898 | [3] 1.03 | [4] 0.888 | [5] 1.04 | [6] 0.975 | [7] 0.96 | [8] 1.03 | [9] 1.02 | [10] 0.955 | [11] 0.992 | [12] 0.999 | [13] 1 | [14] 1.13 | [15] 1.13 | [16] 0.915 | [17] 0.989 | [18] 0.771 | [19] 0.93 | [20] 0.964

C=CC(N)=O
inactive: [1] 1.01 | [2] 0.985 | [3] 1 | [4] 0.963 | [5] 0.983 | [6] 0.99 | [7] 1.01 | [8] 0.875 | [9] 1.01 | [10] 1.01 | [11] 1.01 | [12] 0.972 | [13] 1 | [14] 0.997 | [15] 1.02 | [16] 1.01 | [17] 1.01 | [18] 1.01 | [19] 0.976 | [20] 0.993

CCOP(=S)(OCC)Oc1cc(-c2ccccc2)on1
inactive: [1] 1.24 | [2] 0.984 | [3] 0.984 | [4] 0.861 | [5] 0.961 | [6] 0.956 | [7] 0.955 | [8] 1.06 | [9] 1.02 | [10] 0.942 | [11] 1.03 | [12] 0.993 | [13] 0.993 | [14] 1.05 | [15] 0.973 | [16] 0.886 | [17] 0.964 | [18] 1.01 | [19] 0.854 | [20] 1

Oc1c(Br)cc(Br)cc1Br
inactive: [1] 0.965 | [2] 0.916 | [3] 0.917 | [4] 1.01 | [5] 1.22 | [6] 1.01 | [7] 0.966 | [8] 0.984 | [9] 0.982 | [10] 0.991 | [11] 1.01 | [12] 0.945 | [13] 0.845 | [14] 1 | [15] 1.03 | [16] 1.13 | [17] 0.919 | [18] 0.748 | [19] 0.934 | [20] 0.991

CCSC(=O)N1CCCCCC1
inactive: [1] 0.873 | [2] 1.05 | [3] 0.974 | [4] 1 | [5] 1 | [6] 0.995 | [7] 0.966 | [8] 0.992 | [9] 0.992 | [10] 0.981 | [11] 1.02 | [12] 0.991 | [13] 0.993 | [14] 0.977 | [15] 1.06 | [16] 1.06 | [17] 0.954 | [18] 0.947 | [19] 0.997 | [20] 1

COP(=O)(OC)Oc1ccc(SC)c(C)c1
inactive: [1] 0.861 | [2] 0.994 | [3] 0.978 | [4] 1.03 | [5] 0.981 | [6] 0.979 | [7] 0.982 | [8] 1 | [9] 0.999 | [10] 0.993 | [11] 0.991 | [12] 1 | [13] 1.02 | [14] 0.96 | [15] 0.986 | [16] 1.1 | [17] 1 | [18] 0.994 | [19] 1.02 | [20] 1.05

O=C(O)COc1ccccc1
inactive: [1] 0.969 | [2] 0.918 | [3] 0.989 | [4] 0.944 | [5] 1.05 | [6] 1.02 | [7] 1 | [8] 1.11 | [9] 0.988 | [10] 0.885 | [11] 0.999 | [12] 0.981 | [13] 1 | [14] 1 | [15] 1.01 | [16] 1.03 | [17] 0.753 | [18] 1.03 | [19] 1 | [20] 0.959

COC(=O)N(C(=O)N1CO[C@@]2(C(=O)OC)Cc3cc(Cl)ccc3C2=N1)c1ccc(OC(F)(F)F)cc1
inactive: [1] 0.961 | [2] 0.952 | [3] 0.965 | [4] 0.982 | [5] 0.965 | [6] 0.873 | [7] 0.98 | [8] 0.83 | [9] 0.916 | [10] 0.884 | [11] 0.857 | [12] 0.946 | [13] 0.939 | [14] 1.09 | [15] 0.92 | [16] 0.654 | [17] 0.896 | [18] 0.994 | [19] 0.808 | [20] 0.901

CCOP(=S)(OCC)Oc1cc(Cl)c(SC)cc1Cl
inactive: [1] 1.01 | [2] 0.997 | [3] 0.979 | [4] 0.999 | [5] 1.11 | [6] 0.992 | [7] 0.989 | [8] 0.981 | [9] 1.05 | [10] 1.01 | [11] 1.02 | [12] 0.999 | [13] 0.977 | [14] 0.897 | [15] 1.03 | [16] 0.981 | [17] 0.995 | [18] 1.12 | [19] 1.01 | [20] 0.926

CCOP(=S)(OCC)Oc1ccc(=O)n(-c2ccccc2)n1
inactive: [1] 0.918 | [2] 0.997 | [3] 0.943 | [4] 0.977 | [5] 0.959 | [6] 0.948 | [7] 0.949 | [8] 1.04 | [9] 0.936 | [10] 0.99 | [11] 0.973 | [12] 0.965 | [13] 0.97 | [14] 0.956 | [15] 0.955 | [16] 0.928 | [17] 1.01 | [18] 0.986 | [19] 0.922 | [20] 0.974

CC1CCCCC1NC(=O)Nc1ccccc1 (mixture of isomers)
inactive: [1] 0.952 | [2] 1 | [3] 0.967 | [4] 0.993 | [5] 0.973 | [6] 0.969 | [7] 0.959 | [8] 0.898 | [9] 1.01 | [10] 0.976 | [11] 0.989 | [12] 0.995 | [13] 0.972 | [14] 0.942 | [15] 0.999 | [16] 1.01 | [17] 0.926 | [18] 1.01 | [19] 0.982 | [20] 0.986

OC(Cn1cncn1)(c1ccc(F)cc1)c1ccccc1F (stereo not given)
inactive: [1] 0.876 | [2] 0.976 | [3] 0.971 | [4] 0.988 | [5] 1 | [6] 0.98 | [7] 0.999 | [8] 1.21 | [9] 1 | [10] 0.985 | [11] 0.975 | [12] 1.04 | [13] 0.98 | [14] 0.958 | [15] 1.02 | [16] 0.962 | [17] 0.909 | [18] 0.979 | [19] 1.01 | [20] 0.995

Clc1nc(Cl)nc(Nc2ccccc2Cl)n1
inactive: [1] 1.04 | [2] 1.02 | [3] 0.962 | [4] 1.02 | [5] 1.07 | [6] 0.995 | [7] 0.997 | [8] 1.01 | [9] 1.03 | [10] 1.01 | [11] 1.03 | [12] 1.01 | [13] 0.998 | [14] 0.859 | [15] 1.02 | [16] 0.991 | [17] 1.01 | [18] 1.08 | [19] 1.04 | [20] 0.969

C1=Cc2cccc3cccc1c23
inactive: [1] 1.01 | [2] 1.02 | [3] 0.996 | [4] 1.02 | [5] 1.03 | [6] 1.01 | [7] 1 | [8] 0.946 | [9] 1 | [10] 0.995 | [11] 1.01 | [12] 1.02 | [13] 1.01 | [14] 0.988 | [15] 1.02 | [16] 0.975 | [17] 1.04 | [18] 0.99 | [19] 0.889 | [20] 1.02

COS(=O)(=O)[O-].Cn1c(-c2ccccc2)cc(-c2ccccc2)[n+]1C
inactive: [1] 0.936 | [2] 0.994 | [3] 0.966 | [4] 0.976 | [5] 0.979 | [6] 0.938 | [7] 1.01 | [8] 0.925 | [9] 1.04 | [10] 0.989 | [11] 1 | [12] 0.98 | [13] 0.974 | [14] 1 | [15] 0.985 | [16] 0.964 | [17] 0.981 | [18] 1.01 | [19] 0.985 | [20] 0.974
